Experimental data: PubChem BioAssay AID1159580 (chemical genetic matrix, 2015)
Hit rate of the full screen: of about 5,500 compounds, about 2,000 (36%) were called active. Not shown: some 18% with an inconclusive outcome. No stated cut-off is given here; in the data, active means normalized growth mostly below about 0.91 (no sharp cut-off); inconclusive means no clear call, values can overlap the other calls; inactive means mostly above about 0.92. This is one part of the list.

Assay: chemical genetic growth profiling, strain panel (AID 1159580);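 further: tested at 20 µM; growth read once vehicle control cultures reached saturation at 30 °C; 1 = growth at the plate median or of vehicle wells; lower values mean less growth of the strain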
Conditions: growth OD

Measured: normalized growth

COC(OC)c1cc(=O)[nH]c(=S)[nH]1
inactive: S. cerevisiae deletion strains, locus YAL013W, strain DEP1, hits give low values 1.01 | S. cerevisiae deletion strains, locus YBR229C, strain ROT2, hits give low values 1.02 | S. cerevisiae deletion strains, locus YDL101C, strain DUN1, hits give low values 1 | S. cerevisiae deletion strains, locus YDL134C, strain PPH21, hits give low values 1.02 | S. cerevisiae deletion strains, locus YDR150W, strain NUM1, hits give low values 0.918 | S. cerevisiae deletion strains, locus YEL061C, strain CIN8, hits give low values 1.04 | S. cerevisiae deletion strains, locus YGR078C, strain PAC10, hits give low values 1.03 | S. cerevisiae deletion strains, locus YHR030C, strain SLT2, hits give low values 1.06 | S. cerevisiae deletion strains, locus YHR087W, strain rtc3, hits give low values 1.01 | S. cerevisiae deletion strains, locus YJL187C, strain SWE1, hits give low values 1.02 | S. cerevisiae deletion strains, locus YJR043C, strain POL32, hits give low values 1.01 | S. cerevisiae deletion strains, locus YJR075W, strain HOC1, hits give low values 1.01 | S. cerevisiae deletion strains, locus YLR039C, strain RIC1, hits give low values 1.07 | S. cerevisiae deletion strains, locus YLR058C, strain SHM2 (second series), hits give low values 1.01 | S. cerevisiae deletion strains, locus YLR085C, strain ARP6, hits give low values 1.11 | S. cerevisiae deletion strains, locus YLR262C, strain YPT6, hits give low values 1.03 | S. cerevisiae deletion strains, locus YML094W, strain GIM5, hits give low values 1.02 | S. cerevisiae deletion strains, locus YMR219W, strain ESC1, hits give low values 1.01 | S. cerevisiae deletion strains, locus YMR263W, strain SAP30, hits give low values 1.03 | S. cerevisiae deletion strains, locus YMR307W, strain GAS1, hits give low values 1.12 | S. cerevisiae deletion strains, locus YNL153C, strain GIM3, hits give low values 1.01 | S. cerevisiae deletion strains, locus YNL298W, strain CLA4 (second series), hits give low values 1.08 | S. cerevisiae deletion strains, locus YNL322C, strain KRE1, hits give low values 1.01 | S. cerevisiae deletion strains, locus YNR030W, strain Alg12, hits give low values 1.02 | S. cerevisiae deletion strains, locus YPL055C, strain LGE1, hits give low values 0.935 | S. cerevisiae deletion strains, locus YPL241C, strain CIN2, hits give low values 0.913 | S. cerevisiae deletion strains, locus YPR135W, strain CTF4, hits give low values 1.03 | S. cerevisiae strains, strain wild type, hits give low values 1.01
